The target of assay [1] is Lysosomal acid glucosylceramidase (Homo sapiens) (UniProt P04062). The experiment in a line: Glucocerebrosidase-p2 (AID 348; in the data active = potency below about 10 µM; also: potency is read from the fitted curve at half-maximal effect). Conditions: purified GBA, blue fluorogenic substrate, 40 min. In outline:
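Compounds titrated from 0.6 nM upwards against 0.2 nM enzyme in pH 5.9 citric acid/KH2PO4, taurocholate, tween-20; blue fluorogenic substrate 80 uM, 40 min room temperature, stopped and read Ex 365/Em 440 for AC50.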

In assay [2] the target is Cytochrome P450 1A2 (Homo sapiens) (UniProt P05177). The experiment in a line: p450-cyp1a2 (AID 410; calls by dose curve; also: potency is read from the fitted curve at half-maximal effect). Particulars: recombinant CYP1A2, luciferin-ME demethylation, luminescence; series mostly up to 11.4 µM. The procedure, abridged:
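Human CYP1A2 (20nM) demethylated Luciferin-ME at its Km (100uM) in 100mM KPO4. After 10 min compound preincubation, NADPH regeneration ran the reaction 60 min at room temperature. Luciferin was read by luminescence, normalized to 57 uM furafylline.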

A short description of assay [3]: NFAT Signaling Pathway (AID 444).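 Also: carbachol stimulus at about its EC50 of 1 µM final; % is scaled to controls: 0 for no effect and ±100 for the full control effect.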 Conditions: Jurkat NFAT-bla M1, carbachol, beta-lactamase ratio, 5 h; at 7.69 µM (top of the series) unless noted. In outline: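 Jurkat cells with NFAT-driven β-lactamase reporter and co-expressed M1 receptor, stimulated with carbachol (final 1 uM, ~EC50), compound titration, 5 h at 37 °C. CCF4 loaded 1 h at RT; 460/530 nm ratio gave %activity and AC50.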

For assay [4], the target named is Glucocorticoid receptor (Homo sapiens) (UniProt P04150). The experiment in a line: GR-GFP Redistribution (AID 450;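 active = compounds whose dose series gives a full or clear partial fitted curve of increased nuclear translocation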; also: potency is read from the fitted curve at half-maximal effect). Particulars: U2OS GR-GFP nuclear translocation, laser cytometry, 2 h.
The target is the same in assay [5]. The experiment in a line: GR-EFC Redistribution (AID 451; calls by dose curve; also: potency is read from the fitted curve at half-maximal effect). Particulars: CHO-K1 GR-EFC translocation, beta-gal luminescence, 2 h. The procedure, abridged:
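CHO-K1 cells expressing nuclear EA and GR-ED fragments of b-gal; compounds titrated up to 46 uM final, 2 h at 37 C. GR nuclear translocation read as complemented b-gal luminescence after 1 h RT detection.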

For assay [6], the target named is Mitogen-activated protein kinase 10 (Mus musculus) (UniProt Q61831). The experiment in a line: JNK3 AlphaScreen Assay (AID 530).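 Also: kinase came from lysate of stimulated human HepG2 cells; signal reports phosphorylation of biotinylated GST-cJun 1-79 at Ser73 with 10 µM ATP; % is scaled to controls: 0 for no effect and ±100 for the full control effect.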 Particulars: JNK3 lysate, c-Jun phosphorylation; series mostly up to 11.4 µM. In outline:
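qHTS format: compounds tested as titrations against IL-1beta/TNF-alpha-activated HepG2 lysate JNK3 with biotin-GST-cJun substrate and 10 uM ATP at room temperature. Loss of anti-phospho-cJun AlphaScreen signal indicates inhibition.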

Assay [7] deals with 3',5'-cyclic-AMP phosphodiesterase 4B (Homo sapiens) (UniProt Q07343). The experiment in a line: qHTS Assay for Inhibitors of PDE-IV (AID 607; active = well fitted activation curve with a large enough effect in the main read-out, with a control signal flat, not every such curve was filed as active; also: % of control where 0% means no effect). Conditions: HEK293 ACTOne CNG channel cells, membrane potential fluorescence; series mostly up to 22.9 µM. The procedure, abridged: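 HEK293 ACTOne cells with CNG channel (1000/well), endogenous PDE4; membrane potential dye, compounds up to 22.9 uM final. Fluorescence Ex 535/Em 590; RO 20-1724 (100 uM final) as reference.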

The target in assay [8] is Cytochrome P450 3A4 (Homo sapiens) (UniProt P08684). The experiment in a line: qHTS Assay for Inhibitors and Substrates of Cytochrome P450 3A4 (AID 884; active = well fitted curve in the direction sought with a large enough effect; an effect the other way counts as inactive or inconclusive; also: potency is read from the fitted curve at half-maximal effect; nearly all actives have a fitted effect of over 50% in size). Particulars: recombinant CYP3A4, Luciferin-PPXE luminescence; series mostly up to 57.1 µM. In outline:
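20 nM human CYP3A4 with 25 uM Luciferin-PPXE (at KM) in 200 mM KPO4, preincubated 10 min with compound; NADPH regeneration started a 60 min RT reaction. Luciferin detected by luminescence, normalized to 57 uM ketoconazole as full inhibition.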

For assay [9] the target is unchanged. The experiment in a line: qHTS Assay for Activators of Cytochrome P450 3A4 (AID 885; active = well fitted curve in the direction sought with a large enough effect; an effect the other way counts as inactive or inconclusive; also: nearly all actives have a fitted effect of over 65% in size). Conditions: recombinant CYP3A4, Luciferin-PPXE luminescence, 60 min; series mostly up to 11.4 µM. The procedure, abridged:
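Human CYP3A4 (20 nM) with Luciferin-PPXE at 25 uM (its KM) in 200 mM KPO4; 10 min compound preincubation, then NADPH regeneration and 60 min reaction at RT. Luciferin read by luminescence; normalized to 57 uM ketoconazole full inhibition.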

Assay [10] in a line: Stat Signaling Pathway (AID 446).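 Also: ME-180 cervical cancer cells given 40 pM IL-6 alongside compound; SIE-controlled beta-lactamase reporter measured as 460/530 nm FRET emission ratio; % is scaled to controls: 0 for no effect and ±100 for the full control effect.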 Particulars: ME-180 SIE beta-lactamase reporter, IL-6 stimulated, 5 h; at 7.69 µM (top of the series) unless noted. In outline: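 ME-180 cells carrying a SIE-driven beta-lactamase reporter are stimulated with 40 pM IL-6 for 5 h at 37C in the presence of compound. The 460/530 nm FRET substrate ratio is read after 2.5 h at RT. Data are normalised to 300 pM IL-6 and to 125 nM JAK inhibitor controls.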

The target of assay [11] is Cytochrome P450 2C19 (Homo sapiens) (UniProt P33261). The experiment in a line: qHTS Assay for Inhibitors and Substrates of Cytochrome P450 2C19 (AID 899; active = well fitted curve in the direction sought with a large enough effect; an effect the other way counts as inactive or inconclusive; also: potency is read from the fitted curve at half-maximal effect; nearly all actives have a fitted effect of over 60% in size). Conditions: recombinant CYP2C19, luciferin-H EGE luminescence; series mostly up to 11.4 µM. The procedure, abridged: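 5 nM human CYP2C19 with 10uM Luciferin-H EGE (at KM) in 50mM KPO4, compound preincubated 10 min at 37C, then NADPH regeneration for 60 min at 37C. Luciferin read by luminescence after detection reagent; normalized to 57uM ketoconazole as full inhibition.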

Assay [12] addresses Cytochrome P450 2D6 (Homo sapiens) (UniProt P10635). The experiment in a line: qHTS Assay for Inhibitors and Substrates of Cytochrome P450 2D6 (AID 891; active = well fitted curve in the direction sought with a large enough effect; an effect the other way counts as inactive or inconclusive; also: potency is read from the fitted curve at half-maximal effect; nearly all actives have a fitted effect of over 60% in size). Particulars: recombinant CYP2D6, luciferin-ME EGE luminescence; series mostly up to 11.4 µM. The procedure, abridged: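 Human CYP2D6 (5 nM) with 30 uM Luciferin-ME EGE (at Km) in 100 mM KPO4, compound preincubated 10 min, then NADPH regeneration system for 60 min at room temperature. Luciferin read by luminescence; normalized to 1.43 uM quinidine.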

The structures appear in SMILES notation. A number with no mark means an inactive call. Inconclusive results are not listed. Calls of active or inactive are those of the source. Unless noted, calls follow the shape of the dose curve; as a rule, active = well fitted curve in either direction with a large enough effect (not every such curve was filed as active); inconclusive = small, poorly fitted or top-dose-only effect, or another doubt; inactive = flat fitted curve, though single readings scatter.

Chain of Glucocorticoid receptor (Homo sapiens) (P04150 whole entry, looked up): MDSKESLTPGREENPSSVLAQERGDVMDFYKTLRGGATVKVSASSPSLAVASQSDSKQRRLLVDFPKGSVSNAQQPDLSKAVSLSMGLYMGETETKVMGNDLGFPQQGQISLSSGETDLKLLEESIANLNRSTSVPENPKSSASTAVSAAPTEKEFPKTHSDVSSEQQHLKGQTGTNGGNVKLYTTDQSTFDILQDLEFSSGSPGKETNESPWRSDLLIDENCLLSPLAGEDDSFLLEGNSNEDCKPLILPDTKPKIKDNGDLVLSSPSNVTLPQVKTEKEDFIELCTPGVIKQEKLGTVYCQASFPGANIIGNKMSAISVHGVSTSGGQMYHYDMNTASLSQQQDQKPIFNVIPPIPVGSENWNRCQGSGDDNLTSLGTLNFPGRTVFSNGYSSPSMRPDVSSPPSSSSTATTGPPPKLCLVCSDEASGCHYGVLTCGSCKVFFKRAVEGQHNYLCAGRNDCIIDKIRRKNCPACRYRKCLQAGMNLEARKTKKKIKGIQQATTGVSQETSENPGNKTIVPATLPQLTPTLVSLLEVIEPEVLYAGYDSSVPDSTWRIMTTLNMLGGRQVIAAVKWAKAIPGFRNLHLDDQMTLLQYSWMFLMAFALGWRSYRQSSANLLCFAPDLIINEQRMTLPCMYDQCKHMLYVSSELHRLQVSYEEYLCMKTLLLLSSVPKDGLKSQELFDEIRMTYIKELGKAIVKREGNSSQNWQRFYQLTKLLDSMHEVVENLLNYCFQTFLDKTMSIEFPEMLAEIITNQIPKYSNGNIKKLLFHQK
Chain of Lysosomal acid glucosylceramidase (Homo sapiens) (P04062 whole entry, looked up): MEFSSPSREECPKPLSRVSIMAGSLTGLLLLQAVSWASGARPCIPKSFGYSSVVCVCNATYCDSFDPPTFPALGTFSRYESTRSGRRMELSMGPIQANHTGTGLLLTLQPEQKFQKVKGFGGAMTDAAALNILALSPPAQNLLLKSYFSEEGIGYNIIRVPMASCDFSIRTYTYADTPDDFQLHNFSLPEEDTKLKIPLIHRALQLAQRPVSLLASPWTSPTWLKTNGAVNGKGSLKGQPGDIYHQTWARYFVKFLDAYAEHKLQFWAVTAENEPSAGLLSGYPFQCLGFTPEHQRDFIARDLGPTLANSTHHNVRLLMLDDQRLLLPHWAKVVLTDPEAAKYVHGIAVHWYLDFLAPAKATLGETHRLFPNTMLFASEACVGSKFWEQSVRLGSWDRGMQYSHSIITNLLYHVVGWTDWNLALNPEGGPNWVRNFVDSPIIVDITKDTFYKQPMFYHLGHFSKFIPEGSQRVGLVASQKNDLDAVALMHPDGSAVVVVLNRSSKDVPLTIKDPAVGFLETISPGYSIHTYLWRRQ
Chain of Cytochrome P450 3A4 (Homo sapiens) (P08684 whole entry, looked up): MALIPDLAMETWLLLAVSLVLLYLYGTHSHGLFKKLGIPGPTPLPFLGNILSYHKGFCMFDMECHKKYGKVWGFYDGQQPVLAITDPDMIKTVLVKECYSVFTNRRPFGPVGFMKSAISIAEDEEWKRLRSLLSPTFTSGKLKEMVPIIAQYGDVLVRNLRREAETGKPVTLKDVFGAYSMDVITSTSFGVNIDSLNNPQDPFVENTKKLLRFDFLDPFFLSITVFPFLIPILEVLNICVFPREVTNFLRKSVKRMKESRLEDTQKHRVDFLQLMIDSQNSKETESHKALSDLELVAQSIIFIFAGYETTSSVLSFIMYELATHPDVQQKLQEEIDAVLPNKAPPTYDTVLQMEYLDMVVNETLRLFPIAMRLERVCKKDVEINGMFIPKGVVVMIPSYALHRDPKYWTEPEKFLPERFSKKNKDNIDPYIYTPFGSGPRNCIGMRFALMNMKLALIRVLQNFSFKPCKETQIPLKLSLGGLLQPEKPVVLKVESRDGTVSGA
Chain of Cytochrome P450 2D6 (Homo sapiens) (P10635 whole entry, looked up): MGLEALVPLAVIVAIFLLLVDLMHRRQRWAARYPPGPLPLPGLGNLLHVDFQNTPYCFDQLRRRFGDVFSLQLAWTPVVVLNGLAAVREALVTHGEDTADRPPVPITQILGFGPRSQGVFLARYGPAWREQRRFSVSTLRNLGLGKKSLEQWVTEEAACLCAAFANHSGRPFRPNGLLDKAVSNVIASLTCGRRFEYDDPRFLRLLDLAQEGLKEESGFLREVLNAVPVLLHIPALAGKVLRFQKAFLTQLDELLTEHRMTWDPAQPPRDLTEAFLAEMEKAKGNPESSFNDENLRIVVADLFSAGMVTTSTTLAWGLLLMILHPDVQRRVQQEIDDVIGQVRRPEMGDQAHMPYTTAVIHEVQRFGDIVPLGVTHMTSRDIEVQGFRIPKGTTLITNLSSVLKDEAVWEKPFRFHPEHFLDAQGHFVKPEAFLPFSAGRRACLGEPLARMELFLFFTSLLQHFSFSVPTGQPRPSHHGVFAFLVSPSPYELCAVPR
Chain of 3',5'-cyclic-AMP phosphodiesterase 4B (Homo sapiens) (Q07343 whole entry, looked up): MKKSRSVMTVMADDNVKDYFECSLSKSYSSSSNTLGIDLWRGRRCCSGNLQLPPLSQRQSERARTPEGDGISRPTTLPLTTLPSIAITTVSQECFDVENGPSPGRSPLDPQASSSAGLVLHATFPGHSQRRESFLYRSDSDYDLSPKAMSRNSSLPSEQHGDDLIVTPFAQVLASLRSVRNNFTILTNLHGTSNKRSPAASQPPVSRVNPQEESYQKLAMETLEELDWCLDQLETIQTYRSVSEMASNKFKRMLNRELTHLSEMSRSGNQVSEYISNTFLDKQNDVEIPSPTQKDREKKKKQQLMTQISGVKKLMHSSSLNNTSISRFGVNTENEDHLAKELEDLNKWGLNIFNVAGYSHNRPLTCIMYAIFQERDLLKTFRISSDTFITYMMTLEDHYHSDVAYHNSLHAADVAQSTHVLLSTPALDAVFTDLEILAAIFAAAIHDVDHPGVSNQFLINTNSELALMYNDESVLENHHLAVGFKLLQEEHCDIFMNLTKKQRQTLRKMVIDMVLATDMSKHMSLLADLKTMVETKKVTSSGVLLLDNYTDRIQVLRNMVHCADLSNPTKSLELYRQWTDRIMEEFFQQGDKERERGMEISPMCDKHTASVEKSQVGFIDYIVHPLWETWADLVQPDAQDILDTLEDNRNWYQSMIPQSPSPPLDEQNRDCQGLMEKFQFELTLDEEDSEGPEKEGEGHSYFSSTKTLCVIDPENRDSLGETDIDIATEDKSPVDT
Chain of Cytochrome P450 1A2 (Homo sapiens) (P05177 whole entry, looked up): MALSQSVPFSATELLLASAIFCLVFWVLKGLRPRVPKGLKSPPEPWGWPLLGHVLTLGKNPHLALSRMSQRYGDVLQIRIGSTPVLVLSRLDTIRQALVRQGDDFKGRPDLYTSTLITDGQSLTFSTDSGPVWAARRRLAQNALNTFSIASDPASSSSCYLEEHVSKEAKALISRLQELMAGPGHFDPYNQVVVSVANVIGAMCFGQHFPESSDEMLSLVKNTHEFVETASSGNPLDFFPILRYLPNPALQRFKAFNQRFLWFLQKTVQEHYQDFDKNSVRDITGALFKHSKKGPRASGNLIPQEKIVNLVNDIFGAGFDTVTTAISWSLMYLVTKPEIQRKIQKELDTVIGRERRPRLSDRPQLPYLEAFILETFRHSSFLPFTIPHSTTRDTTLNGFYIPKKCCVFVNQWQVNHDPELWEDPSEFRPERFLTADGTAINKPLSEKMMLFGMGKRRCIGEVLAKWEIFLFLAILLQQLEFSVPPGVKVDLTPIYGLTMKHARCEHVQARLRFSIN
Chain of Cytochrome P450 2C19 (Homo sapiens) (P33261 whole entry, looked up): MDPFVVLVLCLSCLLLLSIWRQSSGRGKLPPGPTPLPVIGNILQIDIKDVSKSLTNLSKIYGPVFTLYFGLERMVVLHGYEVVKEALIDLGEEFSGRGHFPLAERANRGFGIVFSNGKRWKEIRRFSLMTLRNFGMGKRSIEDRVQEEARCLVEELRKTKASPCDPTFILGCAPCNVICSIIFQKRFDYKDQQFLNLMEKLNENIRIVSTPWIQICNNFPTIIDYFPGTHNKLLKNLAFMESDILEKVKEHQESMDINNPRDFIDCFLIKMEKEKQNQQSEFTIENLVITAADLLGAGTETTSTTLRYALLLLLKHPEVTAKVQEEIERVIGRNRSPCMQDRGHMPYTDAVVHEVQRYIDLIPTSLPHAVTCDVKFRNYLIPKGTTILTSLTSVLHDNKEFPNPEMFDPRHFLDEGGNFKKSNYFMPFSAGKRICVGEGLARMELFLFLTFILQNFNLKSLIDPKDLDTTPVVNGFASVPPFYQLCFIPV

On to `Cc1cccc(CNc2ncnc3ccc(-c4ccc(C(=O)N(C)C)cc4)cc23)c1`, for which the Potency in [1] is over 11.4 µM; in assay [2], 15.8 µM (active); in assay [4], over 46 µM; in assay [5], over 46 µM; in [8], 2 µM (active). Further, the activity change, negative = inhibition in assay [3] was -8.36%. Moreover, the Potency result in assay [6], in assay [7] and in assay [9] was “inactive” in each case.
`C[N+](C)([O-])CCC=C1c2ccccc2CCc2ccccc21`: the Potency is over 11.4 µM in [1]; 0.794 µM (active) in assay [2]; over 46 µM in assay [4]; over 9.22 µM in assay [5]; 1.26 µM (active) in [8]; 0.398 µM (active) in assay [11]. Besides, the activity, negative = inhibition in [10] is 10.1%. Also, the Potency result in [6], in assay [7] and in [9] was “inactive” in each case.
In the case of `C[C@H]1CC(C)(C)C[C@@](OCCN2CCCCC2)(c2ccccc2)C1`, the Potency in assay [1] was over 11.4 µM; in assay [4] it was over 46 µM; in assay [5] it was over 9.22 µM; in assay [12], 0.631 µM (active). In addition, the Potency result in assay [2], in [6] and in [9] was “inactive” throughout. In [10], the activity, negative = inhibition is 7.87%.
For `CN(C)CCCN1c2ccc(O)cc2Sc2ccc(Cl)cc21`, the Potency was 9.49 µM (active) in [1]; 0.631 µM (active) in [2]; over 46 µM in assay [4]; over 9.22 µM in assay [5]; 0.126 µM (active) in assay [12]. Besides, the activity, negative = inhibition in [10] is 18.9%. Further, the Potency entry in assay [6] and in assay [7] was “inactive” each time.
Turning to `CCN(CC)CCN1c2ccccc2Sc2ccc3ccccc3c21`, the Potency in assay [1] is over 11.4 µM; in assay [2] it was 3.98 µM (active); in [4] it was over 46 µM; in [5], over 9.22 µM; in assay [12], 0.631 µM (active). In addition, in [10], the activity, negative = inhibition was 4.26%. Further, the Potency entry in assay [6] and in assay [7] was “inactive” in each case.
On to `NCCSCCC(=O)O`, for which the results for the Potency in assay [1], in [4] and in assay [5] were over 11.4 µM, over 46 µM and over 9.22 µM, respectively. Also, the Potency entry in [2], in [6] and in [7] was “inactive” in each case. In assay [3], the activity change, negative = inhibition was 11.4%. Besides, the activity, negative = inhibition in [10] is 0.279%.
As for `CC(C)[C@H](Sc1nc(N)nc2nc[nH]c12)C(=O)O`, the Potency in [1] is over 11.4 µM; in assay [2], 0.316 µM (active); in assay [5], over 9.22 µM. The activity change, negative = inhibition in [3] was 9.06%. In [10], the activity, negative = inhibition is 14.2%. The Potency result in [6] and in assay [7] was “inactive” in each case.
Regarding `Cc1ccc(N=Nc2c(O)c3ccccc3[nH]c2=O)c(S(=O)(=O)N(C)C)c1`, the values for the Potency in assay [1], in assay [4] and in [5] were over 11.4 µM, over 46 µM and over 9.22 µM, respectively. The values for the activity change, negative = inhibition in assay [2] and in assay [3] were -14.6% [at 2.29 µM] and 2.83%, respectively. The activity, negative = inhibition in assay [10] is 3.87%. Besides, the Potency result in assay [6] and in [7] was “inactive” throughout.

Values taken from PubChem BioAssay (NCATS).
